Laboratory results from PubChem BioAssay (Tox21).
Records with an inconclusive call do not appear. A call without a number means that no potency is given here. Values without a mark were called inactive. Activity calls are given as the source filed them. The call rests on the fitted dose curve; in most records, active means well fitted curve in the direction sought with a large enough effect in the repeat runs; inconclusive means weak or mixed curves; inactive means no such curve, though single readings can be large; an effect the other way counts as inactive or inconclusive.

What was measured:
[1] = A CellTox Green Cytotoxicity Assay to monitor cytotoxicity in HEK293 cells - 40 hour (AID 1224871); further: nearly all actives have a fitted effect of over 45% in size; further: potency means the concentration at half of the fitted maximal effect
Outline: (§1)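 Seeding of HEK293 cells together with cytotoxicity dye preceded a 5 h incubation at 37 C/5% CO2. Test compounds in DMSO were then added and fluorescence monitored across 40 h.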

[2] = qHTS RealTime-Glo MT Cell Viability Assay in HEK293 cells - 16 hour (AID 1224872); further: nearly all actives have a fitted effect of over 50% in size; further: potency means the concentration at half of the fitted maximal effect; on activity change, negative = cytotoxicity: top concentration of the series differs between compounds
Outline: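 Assay medium contained NanoLuc luciferase plus cell-permeant prosubstrate, added with HEK293 cells at 600 cells/well. After 5 h at 37 C/5% CO2 compounds were added; plates stayed at 37 C for 40 h with serial luminescence reads.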

[3] = qHTS RealTime-Glo MT Cell Viability Assay in HepG2 cells - 8 hour (AID 1224873); further: nearly all actives have a fitted effect of over 55% in size
Outline: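 Real-time viability: cells seeded at 600 per well together with NanoLuc and cell-permeant prosubstrate, compounds added after 5 h incubation. Luminescence tracked at 0, 8, 16, 24, 32 and 40 h of exposure.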

[4] = A CellTox Green Cytotoxicity Assay to monitor cytotoxicity in HepG2 cells - 16 hour (AID 1224876); further: nearly all actives have a fitted effect of over 45% in size; further: potency means the concentration at half of the fitted maximal effect
Outline: (§2)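 Nonlytic assay: viable cells exclude the dye, so fluorescence scales with cell death. HepG2 at 600 cells/well, compounds added after 5 h, signal read across 40 h.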

[5] = qHTS RealTime-Glo MT Cell Viability Assay in HepG2 cells - 32 hour (AID 1224877); further: nearly all actives have a fitted effect of over 55% in size
Outline: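 qHTS, HepG2, 600 cells/well, RealTime-Glo (NanoLuc + prosubstrate) added with cells; 5 h preincubation; DMSO compound addition; 37 C; luminescence at 0/8/16/24/32/40 h.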

[6] = A CellTox Green Cytotoxicity Assay to monitor cytotoxicity in HepG2 cells - 24 hour (AID 1224878); further: nearly all actives have a fitted effect of over 45% in size; further: potency means the concentration at half of the fitted maximal effect
Outline: as §2

[7] = qHTS RealTime-Glo MT Cell Viability Assay in HEK293 cells - 0 hour (AID 1224880); further: top concentration of the series differs between compounds; nearly all actives have a fitted effect of over 45% in size
Outline: (§3)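 Tox21 screen in HEK293 using RealTime-Glo MT chemistry, with cells and reagent co-dispensed. Luminescence proportional to viable cell number was captured at intervals during 40 h compound exposure at 37 C.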

[8] = A CellTox Green Cytotoxicity Assay to monitor cytotoxicity in HEK293 cells - 24 hour (AID 1224875)
Outline: as §1

[9] = A CellTox Green Cytotoxicity Assay to monitor cytotoxicity in HepG2 cells - 40 hour (AID 1224879); further: nearly all actives have a fitted effect of over 40% in size; further: potency means the concentration at half of the fitted maximal effect
Outline: as §2

[10] = qHTS RealTime-Glo MT Cell Viability Assay in HEK293 cells - 40 hour (AID 1224874); details: RealTime-Glo luminescence; max response: stronger effect = lower value; further: nearly all actives have a fitted effect of over 50% in size; further: potency means the concentration at half of the fitted maximal effect
Outline: as §3

## CC(CC(C#N)(c1ccccc1)c1ccccc1)N(C)C (stereo not given)
[1]
  Potency: inactive
[2]
  Potency: inactive
[3]
  Potency: inactive
[4]
  Potency: inactive
[5]
  Potency: inactive
[6]
  Potency: inactive
[7]
  outcome: inactive

## CCCSC(=O)N(CCC)CCC
[1]
  Potency: inactive
[2]
  Potency: inactive
[3]
  Potency: inactive
[8]
  Potency: inactive
[4]
  Potency: inactive
[5]
  Potency: inactive
[6]
  Potency: inactive
[9]
  Potency: inactive
[7]
  outcome: inactive

## CCN(CC)c1nc(C)cc(OP(=S)(OC)OC)n1
[1]
  Potency: inactive
[2]
  Potency: inactive
[3]
  Potency: inactive
[8]
  Potency: inactive
[4]
  Potency: inactive
[5]
  Potency: inactive
[6]
  Potency: inactive
[9]
  Potency: inactive
[7]
  outcome: inactive

## COc1cc(OC)nc(NC(=O)NS(=O)(=O)c2ncccc2OCC(F)(F)F)n1
[1]
  Potency: inactive
[2]
  Potency: inactive
[3]
  Potency: inactive
[8]
  Potency: inactive
[4]
  Potency: inactive
[6]
  Potency: inactive
[9]
  Potency: inactive
[7]
  outcome: inactive

## N#CC(O)c1ccccc1 (stereo not given)
[1]
  Potency: inactive
[2]
  Potency: inactive
[3]
  Potency: inactive
[8]
  Potency: inactive
[4]
  Potency: inactive
[5]
  Potency: inactive
[6]
  Potency: inactive
[9]
  Potency: inactive
[7]
  outcome: inactive

## N#CCNCC#N
[1]
  Potency: inactive
[3]
  Potency: inactive
[10]
  max response: 3.83%
[8]
  Potency: inactive
[4]
  Potency: inactive
[6]
  Potency: inactive
[9]
  Potency: inactive
[7]
  outcome: inactive

## CCCCOC(=O)c1ccccc1N
[1]
  Potency: 49.3 µM (active)
[3]
  Potency: inactive
[10]
  max response: 0.429%
[4]
  Potency: inactive
[5]
  Potency: inactive
[6]
  Potency: 49.3 µM (active)
[9]
  Potency: 55.3 µM (active)
[7]
  outcome: inactive

## CN1CCN(C(=O)O[C@H]2c3nccnc3C(=O)N2c2ccc(Cl)cn2)CC1
[1]
  Potency: inactive
[3]
  Potency: inactive
[10]
  max response: 6.06%
[8]
  Potency: inactive
[4]
  Potency: inactive
[5]
  Potency: inactive
[6]
  Potency: inactive
[9]
  Potency: inactive
[7]
  outcome: inactive

## CCNc1nc(NC(C)C)nc(OC)n1
[1]
  Potency: inactive
[3]
  Potency: inactive
[10]
  max response: -7.59%
[8]
  Potency: inactive
[4]
  Potency: inactive
[5]
  Potency: inactive
[6]
  Potency: inactive
[9]
  Potency: inactive
[7]
  outcome: inactive

## CN/C(=N\[N+](=O)[O-])NCC1CCOC1 (stereo not given)
[1]
  Potency: inactive
[3]
  Potency: inactive
[10]
  max response: 4.22%
[4]
  Potency: inactive
[5]
  Potency: inactive
[6]
  Potency: inactive
[9]
  Potency: inactive
[7]
  outcome: inactive

## C#CCN1C(=O)COc2cc(F)c(N3C(=O)C4=C(CCCC4)C3=O)cc21
[1]
  Potency: inactive
[3]
  Potency: inactive
[10]
  max response: 2.01%
[8]
  Potency: inactive
[4]
  Potency: inactive
[5]
  Potency: inactive
[6]
  Potency: inactive
[9]
  Potency: inactive
[7]
  outcome: inactive

## COc1cc(OC)nc(Sc2cccc(Cl)c2C(=O)O)n1
[1]
  Potency: inactive
[3]
  Potency: inactive
[10]
  max response: 16.2%
[8]
  Potency: inactive
[4]
  Potency: inactive
[6]
  Potency: inactive
[9]
  Potency: inactive
[7]
  outcome: inactive

## O=[N+]([O-])c1cccc2cccnc12
[1]
  Potency: inactive
[3]
  Potency: inactive
[10]
  max response: -7.09%
[8]
  Potency: inactive
[4]
  Potency: inactive
[5]
  Potency: inactive
[6]
  Potency: inactive
[9]
  Potency: inactive
[7]
  outcome: inactive

## CC(C(O)c1ccccc1)N(C)C/C=C/c1ccccc1 (stereo not given)
[1]
  Potency: inactive
[3]
  Potency: inactive
[10]
  max response: -19.6%
[8]
  Potency: inactive
[4]
  Potency: inactive
[5]
  Potency: inactive
[7]
  outcome: inactive

## Cc1ncc2n1-c1ccc(Cl)cc1C(c1ccccc1F)=NC2
[1]
  Potency: inactive
[3]
  Potency: inactive
[10]
  Potency: 19 µM (active)
[8]
  Potency: inactive
[4]
  Potency: inactive
[5]
  Potency: inactive
[6]
  Potency: inactive
[9]
  Potency: inactive
[7]
  outcome: inactive

## O=P(O)(Oc1ccccc1)Oc1ccccc1
[1]
  Potency: inactive
[3]
  Potency: inactive
[10]
  max response: 11.6%
[8]
  Potency: inactive
[4]
  Potency: inactive
[5]
  Potency: inactive
[6]
  Potency: inactive
[9]
  Potency: inactive
[7]
  outcome: inactive

## ClCC(Cl)Cl
[1]
  Potency: inactive
[3]
  Potency: inactive
[10]
  max response: -2.64%
[8]
  Potency: inactive
[4]
  Potency: inactive
[5]
  Potency: inactive
[6]
  Potency: inactive
[9]
  Potency: inactive
[7]
  outcome: inactive

## CCC(C)n1c(=O)[nH]c(C)c(Br)c1=O (stereo not given)
[1]
  Potency: inactive
[3]
  Potency: inactive
[10]
  max response: 0.435%
[8]
  Potency: inactive
[4]
  Potency: inactive
[5]
  Potency: inactive
[6]
  Potency: inactive
[9]
  Potency: inactive
[7]
  outcome: inactive

## CC1(C)CON(Cc2ccccc2Cl)C1=O
[1]
  Potency: inactive
[3]
  Potency: inactive
[10]
  max response: -0.432%
[4]
  Potency: inactive
[6]
  Potency: inactive
[9]
  Potency: inactive
[7]
  outcome: inactive

## CCOC(=O)CP(=O)(OCC)OCC
[1]
  Potency: inactive
[3]
  Potency: inactive
[10]
  max response: 0.417%
[8]
  Potency: inactive
[4]
  Potency: inactive
[5]
  Potency: inactive
[6]
  Potency: inactive
[9]
  Potency: inactive
[7]
  outcome: inactive

## COc1ccc(C(=O)N2CCCC2=O)cc1
[1]
  Potency: inactive
[3]
  Potency: inactive
[10]
  max response: -7.3%
[8]
  Potency: inactive
[5]
  Potency: inactive
[7]
  outcome: inactive

## CNC(=O)O/N=C(\C)SC
[1]
  Potency: inactive
[3]
  Potency: inactive
[10]
  max response: 14.5%
[8]
  Potency: inactive
[4]
  Potency: 0.219 µM (active)
[5]
  Potency: inactive
[6]
  Potency: inactive
[9]
  Potency: inactive
[7]
  outcome: inactive

## CCS(=O)(=O)CCSP(=O)(OC)OC
[1]
  Potency: inactive
[3]
  Potency: inactive
[10]
  max response: 10.4%
[8]
  Potency: inactive
[4]
  Potency: inactive
[5]
  Potency: inactive
[6]
  Potency: inactive
[9]
  Potency: inactive
[7]
  outcome: inactive

## O=C1c2ccccc2C(=O)c2ccccc21
[1]
  cytotoxicity increase: -0.882% [at 15.8 µM]
[3]
  viability change, negative = cytotoxic: 0.64% [at 15.8 µM]
[10]
  max response: 18.9%
[8]
  activity change: 6.87% [at 15.8 µM, stronger effect = higher value]
[4]
  cytotoxicity increase: 8.1% [at 15.8 µM]
[5]
  activity change, negative = cytotoxic: 1.27% [at 15.8 µM]
[6]
  cytotoxicity: 6.42% [at 15.8 µM]
[9]
  cytotoxicity increase: 18.9% [at 15.8 µM]
[7]
  activity change, negative = cytotoxicity: 1.83% [at 15.8 µM]

## O=C(Nc1ccccc1)N(Cc1ccc(Cl)cc1)C1CCCC1
[1]
  Potency: inactive
[2]
  Potency: 21.9 µM (active)
[10]
  Potency: 24.5 µM (active)
[8]
  Potency: inactive
[4]
  Potency: inactive
[6]
  Potency: inactive
[9]
  Potency: inactive
[7]
  outcome: inactive
